According to PubChem BioAssay (NCI):
This is part of a sample that, as a whole, favours compounds with a hit. Of some 83,000 tested, about 20% had one in any assay.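 Results are percent growth after 48 hours of single-concentration exposure. 100 means growth as in untreated cells, lower positive values show inhibition; negative values down to -100 show cell death.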 The source made the active and inactive calls. The calls were made as follows: active = growth percent below 10; inactive = the rest.

Columns and labels:
Assay in all cases: NCI-60 one-dose screen, 48 h (100 = growth as untreated, 0 = no growth, -100 = all killed)
Conditions in all cases: 10 µM unless noted
[1] = test system: SR leukemia
[2] = test system: RPMI-8226 leukemia
[3] = test system: OVCAR-8 ovarian
[4] = test system: OVCAR-5 ovarian
[5] = test system: OVCAR-4 ovarian
[6] = test system: SK-OV-3 ovarian
[7] = test system: IGROV1 ovarian
[8] = test system: HS 578T breast
[9] = test system: NCI/ADR-RES ovarian
[10] = test system: T-47D breast
[11] = test system: BT-549 breast
[12] = test system: MDA-MB-435 melanoma
[13] = test system: SW-620 colon
[14] = test system: MCF7 breast
[15] = test system: HCT-116 colon
[16] = test system: HCC-2998 colon
[17] = test system: KM12 colon

Measured: growth

CCCCn1sc(=O)n(Cc2ccc(CNC(=O)OCc3ccc4c(Cl)cc(Cl)c(O)c4n3)cc2)c1=O
inactive: [1] 65.6% | [2] 63% | [3] 38% | [4] 98.4% | [5] 65.2% | [6] 88.3% | [7] 57.4% | [8] 82.3% | [10] 62.8% | [11] 81.4% | [12] 69.6% | [13] 61% | [14] 63.5% | [15] 46.3% | [16] 98.7% | [17] 65.1%
active: [9] 9.16%

CC/C=C1/C(=O)C=C[C@@H]1C/C=C\CCCC(=O)OC
active: [1] 4.16% | [2] -5.45% | [12] 4.2% | [15] -59.6%
inactive: [3] 25.7% | [4] 112% | [5] 96.9% | [6] 117% | [7] 105% | [8] 43% | [9] 57.7% | [10] 62.4% | [11] 16.6% | [13] 14.9% | [14] 15.6% | [16] 114% | [17] 17.1%

CCOC(=O)c1c(C)nn(CC(O)c2ccccc2)c1NC(=O)Nc1cccc(F)c1 (configuration not stated)
inactive: [1] 93% | [2] 80.8% | [3] 93.1% | [4] 84.8% | [5] 83.6% | [6] 85.2% | [7] 90% | [8] 71.4% | [9] 90.9% | [10] 81.8% | [12] 86.8% | [13] 82.7% | [14] 81.4% | [15] 84% | [16] 94.6% | [17] 82.9%

CN(C)c1ccc(C(=NO)c2ccc(N(C)C)cc2)cc1
active: [12] -43.2%
inactive: [1] 12.7% | [2] 49.5% | [3] 39.4% | [4] 81.4% | [5] 71.3% | [6] 57.7% | [7] 51.9% | [8] 51.1% | [9] 13.4% | [10] 45.8% | [11] 53.4% | [13] 13.4% | [14] 32.6% | [15] 18.5% | [16] 58.6% | [17] 13.6%
